About 900 (1.7%) of roughly 53,000 compounds showed an effect of 50% or more. Shown is part of a subset that was picked to be rich in strong results.
These molecules were tested on Mycobacterium tuberculosis (assay: Cornell - Phenotypic assay to identify agents that inhibit growth of Mycobacterium tuberculosis). Details: 10 mM as filed; unlikely as a test dose.
Format: functional
Parameters: scale not given: direction of the effect not stated beside the values
`Cc1cc(C)nc(C2CCCN2C(=O)c2cnccn2)n1` (stereo not given) was tested, and the “Percent Effect” value was -1.129%. In the case of `O=C(O)C(F)(F)F.O=C(O)C(F)(F)F.c1cnc(N2CCO[C@H]3CN(Cc4ccsc4)C[C@H]32)nc1`, the “Percent Effect” value is reported as 5.511%. With `Cn1ncc2ccc(C3CCCN(Cc4cccs4)C3)nc21` (stereo not given) the “Percent Effect” value was -1.871%. In the case of `COc1cc2nc(NCc3scnc3C)nc(N)c2cc1OC`, the “Percent Effect” value is reported as 13.16%. With `Cc1cc(-c2cnc(NC3CCCCC3)nc2-c2ccco2)on1` the “Percent Effect” value was 97.15%. With `Cc1ccc(-c2nc(CN3CCn4c(C)nnc4C3)co2)cc1` the “Percent Effect” value was -23.96%. In the case of `O=C(O)C(F)(F)F.O=C(O)C(F)(F)F.O=C(c1cccnc1)N1CCC[C@]2(C[C@H](Oc3ncccc3F)CO2)C1`, the “Percent Effect” value is reported as -30.18%. With `O=C(CC(SC1CCCCC1)C(=O)O)c1ccc(Cl)cc1` (stereo not given) the “Percent Effect” value was 11.66%. In the case of `CC(C)(C)C(=O)NCCC(=O)NC(C)(C)c1ccc2c(c1)OCO2`, the “Percent Effect” value is reported as 11.96%. For `c1ccc(CCCN2CCCN(c3ncnc4[nH]ccc34)CC2)cc1`, the “Percent Effect” value was 3.591%. In the case of `O=C(NCCc1csc(-c2cccnc2)n1)c1cnn2c1CCCC2`, the “Percent Effect” value is reported as -3.716%. With `COc1ccccc1NC(=O)c1cnc(C2CCN(C(C)=O)C2)nc1C` (stereo not given) the “Percent Effect” value was 26.28%. With `O=C(Nc1ccnc2ccnn12)c1ccc(N2CCC(O)CC2)cc1` the “Percent Effect” value was 85.62%. `c1ccc2oc(CN3CCCCC3Cn3cncn3)nc2c1` (stereo not given) was tested, and the “Percent Effect” value was 10.3%. `O=C(NCc1cccnc1)[C@H]1C[C@@H]2CCN(c3ccncn3)C[C@H]2O1.O=C(O)C(F)(F)F.O=C(O)C(F)(F)F` was tested, and the “Percent Effect” value was 15.26%. In the case of `CC(C)Cc1noc(-c2ccc(NCc3noc(C(C)C)n3)nc2)n1`, the “Percent Effect” value is reported as 44.87%. `COCCC(=O)NCc1ccc(-c2ccccc2C(=O)O)cn1` was tested, and the “Percent Effect” value was 57.39%. In the case of `CC(C)c1ncc(CN2CCOC(C(=O)Nc3ccccc3)C2)cn1` (stereo not given), the “Percent Effect” value is reported as -3.657%. In the case of `O=C1CC(c2ccccc2)c2sc(C(=O)O)c(-c3ccccc3)c2N1` (stereo not given), the “Percent Effect” value is reported as 17.04%. In the case of `Cc1csc(CN(C)c2cc(C)nc3c(C)c(C)nn23)n1`, the “Percent Effect” value is reported as 39.72%. With `Cn1ccnc1CN1CCC2(CCC(=O)N2CCN2CCCC2)CC1.O=C(O)C(F)(F)F.O=C(O)C(F)(F)F` the “Percent Effect” value was 19.98%. `CC(Cn1cncc1-c1cnn(C2CCCCC2)c1)N1CCCCC1.Cl` (stereo not given) was tested, and the “Percent Effect” value was -3.197%. In the case of `Cc1ccc(S(=O)(=O)NCCc2ccoc2)s1`, the “Percent Effect” value is reported as 103.3%. With `COCCN1CCC(NCc2c(C(C)C)nn(C)c2N(C)C)CC1` the “Percent Effect” value was 39.85%. With `Cc1ccc(F)cc1C(=O)N1CCOCC12CCCC2` the “Percent Effect” value was 20.33%. `O=C(c1cnc2ccc(F)cc2c1NCc1ccccn1)N1CCCC1` was tested, and the “Percent Effect” value was 5.685%. For `OC(COc1ccccc1Br)COC1CCOCC1` (stereo not given), the “Percent Effect” value was 10.03%. With `CCN(C(=O)CCc1ccc2[nH]ccc2c1)C1CC(=O)NC1=O` (stereo not given) the “Percent Effect” value was 14.54%. In the case of `COCC(=O)N1CCCC(c2nc(N(C)C)ncc2-c2ccccc2)C1` (stereo not given), the “Percent Effect” value is reported as 21.17%. For `COC(=O)Cn1ccc(NS(=O)(=O)c2ccc3c(c2)CCC3)n1`, the “Percent Effect” value was -1.96%. With `CC(C)N(C(=O)Cn1c(-c2ccco2)cc2cccnc21)C(C)C.Cl` the “Percent Effect” value was 99.58%. `CC(C)c1nc2oc(C(=O)N3CCOCC3)c(N)c2c2c1CCCC2` was tested, and the “Percent Effect” value was 5.641%. With `Cc1cccc(NC2CCN(C(=O)Nc3cc(F)cc(F)c3)CC2)n1` the “Percent Effect” value was -33.08%. With `CCN(Cc1nc(C)no1)C(=O)C1CC(=O)N(Cc2ccccn2)C1` (stereo not given) the “Percent Effect” value was 0.6142%. `COc1ccc(-c2cnc(N)nc2C2CCCNC2)cc1.Cl` (stereo not given) was tested, and the “Percent Effect” value was 57.74%. In the case of `NC(=O)CCNCc1c(Cl)cccc1N1CCCC1`, the “Percent Effect” value is reported as -9.412%. For `CN(C)C(=O)C1(C)CN(Cc2cn(C)c3ccc(F)cc23)CCO1` (stereo not given), the “Percent Effect” value was 20.08%. For `COc1ccccc1NC(=O)Cn1c(=O)nc(N)c2cc(C)sc21`, the “Percent Effect” value was -16.18%. In the case of `COc1c(Br)cccc1CCNC(=O)c1ccon1`, the “Percent Effect” value is reported as 37.39%. `CNC(=O)c1sc2ccccc2c1C1CCN(c2nc(C)cc(C)n2)C1` (stereo not given) was tested, and the “Percent Effect” value was 14.17%. For `CNC(=O)c1cn[nH]c1C1CCN(Cc2ccccc2F)C1` (stereo not given), the “Percent Effect” value was -6.719%. `c1cnc2[nH]c(C3CCCC3)c(CN3CCCCC3)c2c1` was tested, and the “Percent Effect” value was 34.75%. `CN(Cc1cc2cc(F)ccc2[nH]1)C(=O)C1CC(=O)N(C2CC2)C1` (stereo not given) was tested, and the “Percent Effect” value was 52.25%. With `COc1ccc(OC2CCN(c3ccncc3)CC2)cc1` the “Percent Effect” value was 27.59%. With `Cc1ccc(N(C)[C@@H]2CC[C@@H]3CN(C(=O)C4CCOCC4)C[C@@H]32)nn1` the “Percent Effect” value was -1.727%. In the case of `Cc1nc(N[C@H]2COC[C@@H]2N2CCCC2)c2cnn(C)c2n1`, the “Percent Effect” value is reported as 2.791%. `Cc1cc(C(F)F)nn1C(C)C(=O)NCc1ncc[nH]1` (stereo not given) was tested, and the “Percent Effect” value was 51.24%. With `COCCN(C)CC(=O)N1C[C@@H](C)[C@](O)(C(C)C)C1` the “Percent Effect” value was 28.76%. `COCC[C@]1(O)CCN(Cc2nc(C)cs2)C[C@H]1C` was tested, and the “Percent Effect” value was -15.54%. `N[C@@H](Cc1ccccc1)c1nnc(S(=O)(=O)Cc2ccccc2)o1` was tested, and the “Percent Effect” value was -19.29%. For `Cc1nc(C)n(CC(=O)N2CCCC(c3cc4ccccc4cn3)C2)n1` (stereo not given), the “Percent Effect” value was -16.13%. With `Cc1c(CNCc2nn(-c3ccccc3)c3c2CCC3)cc(C#N)n1C` the “Percent Effect” value was 0.6388%. For `O=S(=O)(NC1CCCCC12OCCO2)c1cc(F)cc(F)c1` (stereo not given), the “Percent Effect” value was 56.69%. `COc1ccccc1OCCNCCn1cccn1` was tested, and the “Percent Effect” value was 4.031%. In the case of `O=C(NCCN1CCC(c2cccs2)CC1)Nc1cccs1`, the “Percent Effect” value is reported as 107.5%. For `COc1cccc(CNC(=O)c2ccccc2-n2cnc(CN)c2)c1`, the “Percent Effect” value was -31.51%. In the case of `Cn1ccnc1-c1ccc(NC[C@H]2CCc3ccccc3O2)nn1`, the “Percent Effect” value is reported as 35.04%. For `O=C(O)C(F)(F)F.O=C1CC2(CCN(Cc3ccccn3)C2)CN1c1cncnc1` (stereo not given), the “Percent Effect” value was 17.37%. `O=C(O)C(F)(F)F.O=C([C@H]1CC[C@@H]2[C@@H](CCN2C2CCOCC2)O1)N1CCOCC1` was tested, and the “Percent Effect” value was 0.461%. With `NC(=O)CCSc1n[nH]c(-c2ccc3c(c2)CCC3)n1` the “Percent Effect” value was 8.887%. In the case of `Cc1ccc(-c2nc(CCNC(=O)NCC(C)(C)C(N)=O)co2)cc1`, the “Percent Effect” value is reported as -1.516%. `Cc1c(-c2cccs2)nn2c(O)c3c(nc12)CN(C(=O)C1CC1)C3` was tested, and the “Percent Effect” value was 54.87%. For `Cn1ncc2c(NCCn3cccc3)nc(C3CCCC3)nc21`, the “Percent Effect” value was 23.68%. For `O=C1CCC(C(=O)Nc2ccc(=O)n(Cc3ccccc3Cl)c2)N1` (stereo not given), the “Percent Effect” value was -13.24%. In the case of `O=C(Nc1ccccc1OC1CCOC1)c1[nH]nc2c1CCCC2` (stereo not given), the “Percent Effect” value is reported as 80.23%. With `Cc1nn(CCNc2ncnc3c2NC(=O)CN3)c(C)c1Cl` the “Percent Effect” value was 45.57%. With `Cn1ccnc1CN1CCCC(Cc2ccnc3ccncc23)CC1.O=CO` (stereo not given) the “Percent Effect” value was 25.28%. In the case of `Cn1cc(NC(=O)Cn2c(CS(C)(=O)=O)nc3ccccc32)cn1`, the “Percent Effect” value is reported as -19.06%. With `O=C(Nc1nc2c(s1)CCC2)NC1CCCC1` the “Percent Effect” value was 34.54%. In the case of `COc1ccccc1CN(Cc1cccs1)S(=O)(=O)N(C)C(C)C`, the “Percent Effect” value is reported as 41.56%. With `O=C(N1CCCO1)[C@@]12CCO[C@@H]1CCN(Cc1ccccn1)C2.O=C(O)C(F)(F)F.O=C(O)C(F)(F)F` the “Percent Effect” value was 16.34%. For `Cc1cnn(CC2CCCN2Cc2nnc(C(C)C)o2)c1` (stereo not given), the “Percent Effect” value was -69.76%. For `O=C(O)[C@H]1CN(Cc2ccccc2)C[C@@H]1C(=O)c1ccccc1`, the “Percent Effect” value was 51.09%. `COc1ccc(NC(=O)N2CCC(c3nnc[nH]3)CC2)cc1C` was tested, and the “Percent Effect” value was 16.56%. With `O=C(Cc1ccccc1)NCc1ccc(-c2ccccc2C(=O)O)cn1` the “Percent Effect” value was 48.74%. With `CN(C)CCn1c(=O)oc2ccc(NC(=O)CSc3ccccc3)cc21` the “Percent Effect” value was 68.34%. With `CC(C)c1cc(C2CCCN2C(=O)CN2C(=O)OC(C)(C)C2=O)no1` (stereo not given) the “Percent Effect” value was 16.26%. In the case of `CCc1ccc(S(=O)(=O)Nc2cnc(N3CCOCC3)nc2)cc1`, the “Percent Effect” value is reported as 24.89%. `O=C(O)C(F)(F)F.O=C(O)C(F)(F)F.c1ccc(OC[C@]23COC[C@H]2CN(c2ncccn2)C3)nc1` was tested, and the “Percent Effect” value was 24.67%. For `CCC(C)NC(=O)c1snnc1-c1ccc(OC)cc1` (stereo not given), the “Percent Effect” value was 21.58%. For `O=C(O)CC(CC(=O)NCCc1cccs1)c1cccs1` (stereo not given), the “Percent Effect” value was 23.94%. `O=c1[nH]c(CN2CCN(CC(F)(F)F)CC2)nc2ccccc12` was tested, and the “Percent Effect” value was 9.356%. For `COc1ccc(CN(C)CC(=O)Nc2ccc3[nH]c(=O)[nH]c3c2)cc1F`, the “Percent Effect” value was -12.93%. With `COCC1COCCC12CCN(C(=O)COc1ccccc1C)CC2` (stereo not given) the “Percent Effect” value was -10.81%. `Cc1nn(C)c(Cl)c1C1CCCN1Cc1noc(C2CC2)n1` (stereo not given) was tested, and the “Percent Effect” value was -6.241%. `CCOCc1cnc2n1CCN(C(=O)c1cccc3c1OCCO3)C2C` (stereo not given) was tested, and the “Percent Effect” value was -10.91%. With `O=C1CC(c2ccccc2Br)c2sc(N3CCOCC3)nc2N1` (stereo not given) the “Percent Effect” value was 44.02%. `CC(NC(=O)Cc1ccccc1F)C(=O)N1CCS(=O)(=O)CC1` (stereo not given) was tested, and the “Percent Effect” value was 19.17%. In the case of `COc1ccc(C(=O)NS(=O)(=O)c2cc(Cl)sc2Cl)cc1OC(F)F`, the “Percent Effect” value is reported as 76.92%. For `COc1cc(C(=O)Nc2c(C)noc2C)ccc1C`, the “Percent Effect” value was 19.94%. `CC(=O)Nc1nc(C2CCN(CC(N)=O)CC2)cs1` was tested, and the “Percent Effect” value was 1.083%. For `CC(C)(C)c1n[nH]cc1CNCC1CCN(C2CC2)C1.Cl` (stereo not given), the “Percent Effect” value was 94.59%. With `Cn1ccnc1CN1CCCN(C(=O)c2ccc3ccccc3c2)CC1` the “Percent Effect” value was 4.708%. With `CCN(C(=O)c1ccc2c(c1)OCO2)C1CC(=O)NC1=O` (stereo not given) the “Percent Effect” value was -9.897%. For `NC(=O)c1ccc(C2CCCN2C(=O)CCc2nc3ccccc3s2)s1` (stereo not given), the “Percent Effect” value was -11.96%. With `O=C(O)C(F)(F)F.O=C(O)C(F)(F)F.c1cnn(CCCO[C@@H]2CC[C@H]3[C@H]2OCCN3CC2CCOCC2)c1` the “Percent Effect” value was -30.39%. With `O=C(CN1CCc2sccc2C1)Nc1ccnc2ccnn12` the “Percent Effect” value was 105.2%. With `O=C(CNc1ccc(OC2CCOC2)cc1)NCc1ccc(F)cc1` (stereo not given) the “Percent Effect” value was 70.37%. With `Cc1ccccc1OCCCNC(=O)C1(C)CC(=O)N2C=CC=CC2=N1` (stereo not given) the “Percent Effect” value was 54.27%. In the case of `Cc1cnc(C(=O)N2CCN(c3ncc4c(n3)CCOC4)CC2)cn1`, the “Percent Effect” value is reported as 56.71%.
